# In the supplement of paper PMC11001985:
# Unmarked numbers belong to inactive results.
# Compound: C#CCNC(=O)CCSSCCC(=O)NCCc1ccc(C=O)c(C=O)c1
# Assay: lysine labeling ratio R10:1 (500 µM / 50 µM probe), SILAC-ABPP in living cells; higher = lower intrinsic lysine reactivity toward the probe, active = 2 or less
# Details: HeLa; probe concentrations 500 vs 50 µM
# Method in brief: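 Measurements came from LC-MS/MS on a TIMS-TOF Pro of mixed SILAC light and heavy HeLa lysates after click to biotin-azide, trypsin digestion, neutravidin capture, DTT release and alkylation. Before lysis, the living cells sat in PBS at room temperature with 50 µM or 500 µM of an alkyne-tagged, disulfide-linked lysine probe, and labels were swapped forward and reverse. R per lysine is the median across both swap directions of the filtered median high-probe/low-probe MS1 peptide ratio. The cap is 20.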
# Chain of UniProt Q15149 (Q15149 whole entry): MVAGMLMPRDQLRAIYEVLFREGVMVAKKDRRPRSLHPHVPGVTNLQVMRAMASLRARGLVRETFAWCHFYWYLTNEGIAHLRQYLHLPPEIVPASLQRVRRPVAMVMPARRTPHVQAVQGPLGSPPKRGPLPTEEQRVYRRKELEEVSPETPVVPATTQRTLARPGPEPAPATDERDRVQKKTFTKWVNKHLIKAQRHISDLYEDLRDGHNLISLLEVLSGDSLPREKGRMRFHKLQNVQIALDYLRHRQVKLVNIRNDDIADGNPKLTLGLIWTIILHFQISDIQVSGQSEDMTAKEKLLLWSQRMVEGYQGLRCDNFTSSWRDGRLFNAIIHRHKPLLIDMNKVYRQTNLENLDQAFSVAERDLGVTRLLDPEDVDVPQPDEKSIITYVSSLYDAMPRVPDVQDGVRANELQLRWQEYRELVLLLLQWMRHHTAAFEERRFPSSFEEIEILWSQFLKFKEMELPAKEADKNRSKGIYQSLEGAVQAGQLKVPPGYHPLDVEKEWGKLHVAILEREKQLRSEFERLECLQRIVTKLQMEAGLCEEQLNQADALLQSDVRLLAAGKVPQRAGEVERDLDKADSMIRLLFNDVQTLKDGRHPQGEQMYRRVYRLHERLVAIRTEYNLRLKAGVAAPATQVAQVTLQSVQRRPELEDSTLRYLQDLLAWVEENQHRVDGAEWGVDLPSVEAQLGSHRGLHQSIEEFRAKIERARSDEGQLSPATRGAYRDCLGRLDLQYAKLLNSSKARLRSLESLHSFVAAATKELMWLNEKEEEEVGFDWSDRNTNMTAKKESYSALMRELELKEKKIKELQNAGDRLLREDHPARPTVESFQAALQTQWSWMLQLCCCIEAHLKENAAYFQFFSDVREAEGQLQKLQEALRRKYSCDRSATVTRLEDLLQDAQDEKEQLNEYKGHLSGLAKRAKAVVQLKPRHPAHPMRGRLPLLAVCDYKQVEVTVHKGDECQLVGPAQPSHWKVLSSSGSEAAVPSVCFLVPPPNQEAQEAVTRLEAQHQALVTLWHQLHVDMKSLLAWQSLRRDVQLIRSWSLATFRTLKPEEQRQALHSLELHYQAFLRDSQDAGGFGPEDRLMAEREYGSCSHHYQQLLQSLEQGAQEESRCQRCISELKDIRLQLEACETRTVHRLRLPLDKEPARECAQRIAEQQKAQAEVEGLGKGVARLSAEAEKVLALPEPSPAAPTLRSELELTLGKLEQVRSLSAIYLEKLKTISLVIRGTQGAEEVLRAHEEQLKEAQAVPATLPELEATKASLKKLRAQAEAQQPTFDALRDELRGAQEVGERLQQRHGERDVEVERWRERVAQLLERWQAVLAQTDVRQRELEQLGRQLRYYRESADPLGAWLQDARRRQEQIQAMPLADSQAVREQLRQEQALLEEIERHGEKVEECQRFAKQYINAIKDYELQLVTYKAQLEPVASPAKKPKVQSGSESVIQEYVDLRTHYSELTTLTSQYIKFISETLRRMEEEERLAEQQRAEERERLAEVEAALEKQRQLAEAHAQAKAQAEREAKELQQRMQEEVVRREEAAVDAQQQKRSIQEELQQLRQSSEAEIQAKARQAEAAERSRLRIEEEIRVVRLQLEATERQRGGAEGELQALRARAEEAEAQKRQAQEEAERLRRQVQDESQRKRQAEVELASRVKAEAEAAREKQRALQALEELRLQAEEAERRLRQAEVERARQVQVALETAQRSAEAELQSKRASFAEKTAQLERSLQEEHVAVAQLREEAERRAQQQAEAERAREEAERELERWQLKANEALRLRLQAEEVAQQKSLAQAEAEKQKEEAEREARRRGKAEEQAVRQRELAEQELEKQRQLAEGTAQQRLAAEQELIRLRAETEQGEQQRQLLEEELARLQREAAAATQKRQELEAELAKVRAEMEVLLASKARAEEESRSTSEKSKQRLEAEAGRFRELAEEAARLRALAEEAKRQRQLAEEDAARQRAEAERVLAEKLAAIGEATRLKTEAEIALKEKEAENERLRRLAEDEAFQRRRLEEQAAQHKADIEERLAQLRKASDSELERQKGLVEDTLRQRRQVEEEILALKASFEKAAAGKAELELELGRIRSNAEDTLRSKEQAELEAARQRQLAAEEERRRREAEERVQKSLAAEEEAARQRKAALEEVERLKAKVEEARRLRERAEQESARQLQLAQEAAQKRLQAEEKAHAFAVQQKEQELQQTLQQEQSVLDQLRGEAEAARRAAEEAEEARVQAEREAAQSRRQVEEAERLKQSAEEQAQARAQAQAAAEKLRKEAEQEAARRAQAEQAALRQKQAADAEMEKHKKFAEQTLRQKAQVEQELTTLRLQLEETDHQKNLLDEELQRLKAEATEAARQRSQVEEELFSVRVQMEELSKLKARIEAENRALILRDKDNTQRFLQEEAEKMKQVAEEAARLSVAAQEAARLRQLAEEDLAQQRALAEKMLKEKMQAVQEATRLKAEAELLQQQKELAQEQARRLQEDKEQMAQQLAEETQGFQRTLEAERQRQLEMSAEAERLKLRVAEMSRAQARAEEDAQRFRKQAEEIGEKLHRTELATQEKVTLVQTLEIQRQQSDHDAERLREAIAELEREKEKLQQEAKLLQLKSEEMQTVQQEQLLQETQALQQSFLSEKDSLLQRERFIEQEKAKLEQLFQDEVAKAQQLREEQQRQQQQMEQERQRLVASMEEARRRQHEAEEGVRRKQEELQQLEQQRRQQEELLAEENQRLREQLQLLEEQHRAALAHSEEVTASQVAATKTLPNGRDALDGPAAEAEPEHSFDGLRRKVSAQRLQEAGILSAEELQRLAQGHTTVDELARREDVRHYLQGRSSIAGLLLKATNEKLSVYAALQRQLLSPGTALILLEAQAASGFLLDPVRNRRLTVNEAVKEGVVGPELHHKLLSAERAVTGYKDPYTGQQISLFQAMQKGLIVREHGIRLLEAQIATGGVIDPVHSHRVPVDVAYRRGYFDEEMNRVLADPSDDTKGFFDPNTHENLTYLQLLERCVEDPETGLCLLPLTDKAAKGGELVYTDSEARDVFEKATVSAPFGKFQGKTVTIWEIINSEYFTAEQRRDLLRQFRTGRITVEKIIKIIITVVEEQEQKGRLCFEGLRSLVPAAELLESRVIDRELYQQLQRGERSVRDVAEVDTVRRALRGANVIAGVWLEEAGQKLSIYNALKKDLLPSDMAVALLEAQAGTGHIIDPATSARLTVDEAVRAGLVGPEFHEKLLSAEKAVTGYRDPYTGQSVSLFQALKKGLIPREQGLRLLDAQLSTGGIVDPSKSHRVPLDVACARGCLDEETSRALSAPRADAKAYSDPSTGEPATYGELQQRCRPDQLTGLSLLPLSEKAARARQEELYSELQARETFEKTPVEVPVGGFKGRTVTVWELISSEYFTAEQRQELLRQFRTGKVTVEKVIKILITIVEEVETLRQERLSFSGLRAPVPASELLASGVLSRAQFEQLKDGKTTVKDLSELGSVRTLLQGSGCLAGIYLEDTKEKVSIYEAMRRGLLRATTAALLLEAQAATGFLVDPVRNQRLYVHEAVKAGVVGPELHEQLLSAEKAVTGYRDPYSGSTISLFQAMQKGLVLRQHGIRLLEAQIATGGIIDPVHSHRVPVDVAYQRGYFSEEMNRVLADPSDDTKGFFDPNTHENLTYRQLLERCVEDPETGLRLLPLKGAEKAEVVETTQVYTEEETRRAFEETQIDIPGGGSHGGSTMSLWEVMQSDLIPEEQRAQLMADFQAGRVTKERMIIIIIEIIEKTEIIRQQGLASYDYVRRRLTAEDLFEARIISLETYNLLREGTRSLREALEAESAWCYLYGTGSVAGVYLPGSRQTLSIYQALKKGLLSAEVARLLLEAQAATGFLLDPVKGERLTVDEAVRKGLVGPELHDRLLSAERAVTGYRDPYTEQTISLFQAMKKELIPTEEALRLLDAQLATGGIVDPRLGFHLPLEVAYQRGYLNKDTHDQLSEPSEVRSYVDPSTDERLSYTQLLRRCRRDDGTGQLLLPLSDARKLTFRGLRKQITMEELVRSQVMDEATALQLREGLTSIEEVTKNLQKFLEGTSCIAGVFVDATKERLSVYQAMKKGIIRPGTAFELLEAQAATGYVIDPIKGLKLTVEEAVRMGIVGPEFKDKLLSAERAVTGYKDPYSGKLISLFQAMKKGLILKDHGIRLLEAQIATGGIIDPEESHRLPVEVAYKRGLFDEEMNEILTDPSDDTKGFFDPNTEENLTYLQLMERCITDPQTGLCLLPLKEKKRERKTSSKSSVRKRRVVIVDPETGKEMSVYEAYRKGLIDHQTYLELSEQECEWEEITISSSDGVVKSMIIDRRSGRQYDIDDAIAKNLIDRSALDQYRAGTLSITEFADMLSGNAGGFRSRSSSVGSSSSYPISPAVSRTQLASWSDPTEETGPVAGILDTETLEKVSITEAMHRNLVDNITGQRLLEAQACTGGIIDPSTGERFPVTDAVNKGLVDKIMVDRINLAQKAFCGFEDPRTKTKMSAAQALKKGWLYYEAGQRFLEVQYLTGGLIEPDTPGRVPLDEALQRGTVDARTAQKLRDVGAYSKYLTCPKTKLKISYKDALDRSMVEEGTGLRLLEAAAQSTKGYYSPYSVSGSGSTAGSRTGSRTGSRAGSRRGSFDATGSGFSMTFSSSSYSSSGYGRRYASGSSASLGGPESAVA
# Chain of UniProt P80723 (P80723 whole entry): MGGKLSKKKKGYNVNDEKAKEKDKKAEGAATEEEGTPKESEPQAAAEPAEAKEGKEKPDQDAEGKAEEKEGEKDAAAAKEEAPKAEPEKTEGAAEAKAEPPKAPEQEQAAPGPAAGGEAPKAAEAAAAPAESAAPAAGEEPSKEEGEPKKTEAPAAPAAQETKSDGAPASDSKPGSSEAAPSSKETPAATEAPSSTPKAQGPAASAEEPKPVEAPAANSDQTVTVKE
# Chain of UniProt P23528 (P23528 whole entry): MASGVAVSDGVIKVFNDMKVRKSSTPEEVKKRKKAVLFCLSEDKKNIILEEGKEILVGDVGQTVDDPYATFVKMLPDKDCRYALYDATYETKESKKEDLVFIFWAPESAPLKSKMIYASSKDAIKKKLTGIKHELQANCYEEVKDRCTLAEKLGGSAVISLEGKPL
row,Target,lysine labeling ratio R10:1
1,UniProt P26639 (lysine site: K243),3.1
2,EPHA2 (lysine site: K162) (UniProt P29317),5.99
3,EGFR (lysine site: K328) (UniProt P00533),3.46
4,UniProt Q99623 (lysine site: K147),3.43
5,UniProt Q9UKX5 (lysine site: K223),2.86
6,UniProt P62913 (lysine site: K178),3.2
7,PLS3 (lysine site: K335) (UniProt P13797),0.765 (active)
8,PTGFRN (lysine site: K576) (UniProt Q9P2B2),2.67
9,UniProt Q15149 (lysine site: K2037),1.95 (active)
10,MSN (lysine site: K391) (UniProt P26038),1.79 (active)
11,TFRC (lysine site: K145) (UniProt P02786),2.7
12,ROR2 (lysine site: K382) (UniProt Q01974),1.95 (active)
13,L1CAM (lysine site: K568) (UniProt P32004),3.06
14,EDIL3 (lysine site: K290) (UniProt O43854),2.39
15,SPTBN1 (lysine site: K1815) (UniProt Q01082),2.56
16,FLNB (lysine site: K1955) (UniProt O75369),1.23 (active)
17,DDX5 (lysine site: K523) (UniProt P17844),4.4
18,CCT6A (lysine site: K388) (UniProt P40227),1.46 (active)
19,PTBP1 (lysine site: K428) (UniProt P26599),3.97
20,BASP1 (lysine site: K143) (UniProt P80723),3.54

row,Target,lysine labeling ratio R10:1
1,HNRNPU (lysine site: K697) (UniProt Q00839),0.915 (active)
2,UniProt Q15149 (lysine site: K3027),2.74
3,HSP90B1 (lysine site: K733) (UniProt P14625),3.26
4,DDX5 (lysine site: K375) (UniProt P17844),2.45
5,PRDX2 (lysine site: K119) (UniProt P32119),2 (active)
6,CFL1 (lysine site: K144) (UniProt P23528),3.15
7,L1CAM (lysine site: K144) (UniProt P32004),1.09 (active)
8,ITGB1 (lysine site: K91) (UniProt P05556),1.53 (active)
9,CD58 (lysine site: K60) (UniProt P19256),6.36
10,UniProt Q32P28 (lysine site: K662),5.32
11,LRP1 (lysine site: K3803) (UniProt Q07954),3.09
12,CCT2 (lysine site: K135) (UniProt P78371),2.8
13,SPTAN1 (lysine site: K1759) (UniProt Q13813),4.65
14,PFKP (lysine site: K109) (UniProt Q01813),1.5 (active)
15,UniProt Q15149 (lysine site: K2099),4.12
16,EGFR (lysine site: K226) (UniProt P00533),11
17,TNFRSF10B (lysine site: K72) (UniProt O14763),3.31
18,AHCY (lysine site: K20) (UniProt P23526),1.54 (active)
19,PTGFRN (lysine site: K763) (UniProt Q9P2B2),4.93
20,UniProt P62701 (lysine site: K233),4.48
